Compounds with a hit are over-represented: about 10% of the library has one in this group of screens.
PLK1 PBD block = qHTS for Inhibitors of PLK1-PDB (polo-like kinase 1 - polo-box domain): Primary Screen; hit rate 2.8% among 360,000; Serine/threonine-protein kinase PLK1 (Homo sapiens), P53350; Potency, µM, for the others: max response, negative = inhibition, hits mostly inhibitors; Plk1 PBD binding of FITC phosphopeptide, fluorescence polarization; note: potency is the fitted concentration of half-maximal effect; series mostly up to about 57 µM; nearly all actives have a fitted effect of over 65% in size
Target sequence (P53350 whole entry, looked up, the tested form may be a part): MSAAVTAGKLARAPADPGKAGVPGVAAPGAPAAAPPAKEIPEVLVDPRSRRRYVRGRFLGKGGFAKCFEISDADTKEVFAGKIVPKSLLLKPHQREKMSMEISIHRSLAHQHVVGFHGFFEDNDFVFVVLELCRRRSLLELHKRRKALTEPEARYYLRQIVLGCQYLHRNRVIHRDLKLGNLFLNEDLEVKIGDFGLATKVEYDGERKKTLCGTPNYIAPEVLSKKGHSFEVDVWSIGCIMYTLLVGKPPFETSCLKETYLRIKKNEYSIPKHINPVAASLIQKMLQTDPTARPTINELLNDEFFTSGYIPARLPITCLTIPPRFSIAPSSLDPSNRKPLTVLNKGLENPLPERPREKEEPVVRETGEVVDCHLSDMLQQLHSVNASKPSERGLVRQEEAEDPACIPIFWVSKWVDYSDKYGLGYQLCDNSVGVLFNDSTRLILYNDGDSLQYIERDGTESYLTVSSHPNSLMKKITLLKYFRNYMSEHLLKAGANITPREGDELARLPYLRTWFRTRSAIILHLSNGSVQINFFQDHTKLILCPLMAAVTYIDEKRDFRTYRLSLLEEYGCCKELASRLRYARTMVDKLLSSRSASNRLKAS
Sfp inh = qHTS Assay for Inhibitors of Bacillus subtilis Sfp phosphopantetheinyl transferase (PPTase) | 4'-phosphopantetheinyl transferase ffp (Bacillus subtilis), Q9F4F7 | Biochemical Sfp PPTase activity, qHTS | Potency, µM, inactives show largest response in the series, negative = inhibition, hits mostly inhibitors | hit rate 3.5% among 310,000;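 note: the enzyme is Sfp with the accession as filed and its product quenches rhodamine fluorescence; potency is the fitted concentration of half-maximal effect; 0% = enzyme reaction without inhibitor and -100% = no enzyme wells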
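Buffer: 50 mM Hepes-Na pH 7.6, 10 mM MgCl2, 0.01% Nonidet P-40, 0.01% BSA. Enzyme 15 nM, pre-exposed to compound 15 min; substrates then added and fluorescence change tracked over 30 min.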
CCT modulator = High-Throughput Screening for Modulators of Cytosolic Chaperonin Activity. purified chaperonin ATPase assay, HTRF ADP detection, 30 min. activity change, % (concentration not given with the values), hits read low. hit rate 0.3% among 360,000. AID 651819, 2012; in the data active = activity change below about -30%
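Nucleotide hydrolysis assay: TRiC at 20–40 nM final (set by batch activity) with 10 uM ATP, 30 min at 37 °C, in presence of 76 uM compound. Detection by competitive ADP HTRF, 30 min ambient.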
MmCpn inh = Inhibitors of TCP-1 ring complex (TRiC) of Methanococcus maripaludis (MmCpn): qHTS; AID 504842, 2011; Chaperonin Mm-Cpn (Methanococcus maripaludis); purified Mm-Cpn ATPase, ADP Transcreener TR-FRET; Potency, µM (titrated, usually from 76.9 µM), for inactives: at the highest dose activity, negative = inhibition, most hits filed as inhibitors; hit rate 0.031% among 330,000; note: potency is the fitted concentration of half-maximal effect; nearly all actives have a fitted effect of over 80% in size
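TR-FRET (320 nm excitation; 590 and 665 nm emission) reports ADP made from 10 uM ATP by 25 nM enzyme; compounds were preincubated 10 min, reaction run 30 min, both at 37°C.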
VDR inh = Inhibitors of the vitamin D receptor (VDR): qHTS. Potency, µM, for the others: max response, negative = inhibition, usual class: inhibitors. hit rate 0.93% among 400,000. AID 504847, 2011. VDR-SRC2-3 peptide fluorescence polarization, 2 h. Vitamin D3 receptor (Homo sapiens), P11473; note: potency is the fitted concentration of half-maximal effect
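Fluorescence polarization assay of small-molecule disruption of VDR binding to coregulator peptide SRC2-3. Compounds and controls pin-transferred, then read after 2 h incubation at ambient room temperature.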
G9a inh = qHTS Assay for Inhibitors of Histone Lysine Methyltransferase G9a | Histone-lysine N-methyltransferase EHMT2 (Homo sapiens), Q96KQ7 | G9a H3K9 monomethylation, AlphaScreen, 2 h | Potency, µM (doses to about 102 µM), without a hit: top-dose activity, negative = inhibition, most hits filed as inhibitors | hit rate 8.8% among 350,000; note: potency is the fitted concentration of half-maximal effect; nearly all actives have a fitted effect of over 75% in size
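Quantitative HTS format: methyltransferase activity on a biotin-tagged H3K9 peptide is measured by AlphaScreen, using a rabbit anti-monomethyl-H3K9 antibody with streptavidin donor and anti-IgG acceptor beads. Final levels are 20 nM enzyme, 500 nM peptide, 20 uM SAM; 2 h RT.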
* marks the source's active call; other numbers are inactive results; ? = inconclusive; nt = no result shown; [ ] = remark or other dose. Unless noted, calls come from the whole dose curve; as a rule, active = well fitted curve in the direction sought with a large enough effect; inconclusive = small, poorly fitted or top-dose-only effect, or another doubt; inactive = no such curve, though single readings can be large; an effect the other way counts as inactive or inconclusive. Unless noted, % is set by controls: 0 for no effect and ±100 for the full control effect.

SMILES	PLK1 PBD block	Sfp inh	CCT modulator	MmCpn inh	VDR inh	G9a inh
FC(F)(F)c1ccccc1-c1cncnc1NCc1cccs1	nt	-2.7%	nt	nt	?	22.3%[0.501 µM]
COc1ccc(NC(=O)CSc2nc3ncccc3[nH]2)cc1OC	0.0%	2.5%	-0.3	-0.4%	10.3%	4.9%[59 µM]
O=C(Cn1c(=O)c2cccn2c2ccccc21)NCc1ccccc1F	nt	nt	nt	nt	-2.5%	?
CCN(c1ccc(NC(=O)COC(=O)C(C)N=C2NS(=O)(=O)c3ccccc32)cc1)C(C)C (stereo unspecified)	7.4%	nt	-0.4	-1.3%	14.6%	7.08µM*
C=CCN1CCN(C(c2cc(OC)ccc2OC)c2nnnn2CC2CCCO2)CC1 (stereo unspecified)	29.9µM*	0.5%	-1.7	-0.8%	-20.3%	12.6µM*
Cc1c(C(=O)c2ccc(Cl)cc2Cl)cnc2cc3c(cc12)OCO3	29.9µM*	-4.0%	-0.6	0.6%	?	-3.9%[59 µM]
O=C(CN1C(=O)/C(=C/c2ccccc2)SC1=S)NNC(=O)c1ccccc1O	-5.2%	7.1%	1.2	-2.0%	65.8%	-4.4%
CC1=NOC(=O)/C1=C\c1ccc(-c2ccc(Cl)c(C(=O)O)c2)o1	2.12µM*	56.2µM*	0.8	0.6%	?	15.8µM*
Cc1ccc(CN2C(=O)CC(c3ccc(Cl)cc3)c3c(C)nn(-c4nc(C)cc(C)n4)c32)cc1 (stereo unspecified)	nt	nt	nt	nt	5.6%	-31.9%[59 µM]
Cc1ccc(NC(=O)CCc2c(C)nc3ncnn3c2C)cc1Cl	nt	nt	nt	nt	6.0%	-5.6%[59 µM]
CCOc1ccc(CNC(=O)C2CCCN(c3nn4cc(-c5ccc(OC)cc5)nc4s3)C2)cc1 (stereo unspecified)	nt	nt	nt	nt	6.4%	-42.5%[59 µM]
COc1ccc(C)c2sc(N(CCN(C)C)C(=O)c3ccc4ccccc4c3)nc12	6.4%	-29.7%	0.5	-3.7%	-19.0%	50.1µM*
CC1(C)O[C@H]2C[C@@H]3[C@H]4CCC5=CC(=O)C=C[C@]5(C)[C@@]4(F)[C@@H](O)C[C@]3(C)[C@]2(C(=O)CO)O1	nt	7.7%	nt	nt	-9.6%	19.0%[59 µM]
O=[N+]([O-])c1ccccc1/C=C/C=N/n1c(-c2ccco2)n[nH]c1=S	-22.3%	-4.5%	-0.7	-2.2%	1.8%	-130.8%
OCC[C@@H]1C[C@H](O)[C@@H](O)[C@@]2(CCc3ccccc3O2)O1	-13.5%	8.5%	0.4	-8.1%	-14.3%	79.4µM*
Cc1ccc(NC(=O)C(OC(=O)c2ccc(O)cc2)c2ccccc2)cc1Cl (stereo unspecified)	-11.4%	27.1%	2.1	-15.2%	-17.5%	70.8µM*
COc1ccc(-c2cnc(NCc3ccc(C)cc3)n2C)cc1	nt	nt	nt	nt	-4.8%	3.55µM*
O=c1[nH]c2ccccc2n1CCCOc1ccccc1	-3.5%	4.5%	0.3	0.0%	-8.4%	-10.4%[59 µM]
O=C(CCSCc1ccccc1Cl)N1CCN(c2ccc(F)cc2)CC1	nt	nt	nt	nt	1.4%	-33.0%[59 µM]
Cc1cccc(Nc2nc(-c3cccs3)cs2)n1	-9.9%	0.7%	-3.0	-3.2%	14.7%	8.91µM*
Clc1cccc(N2CCN(CCCN3CCN(c4ccccc4)CC3)CC2)c1	-4.2%	nt	0.7	nt	29.5%	nt
O=C(O)c1csc(N/N=C/c2ccc(Br)cc2)n1	?	3.0%	1.7	-1.5%	-23.3%	35.5µM*
O=S(=O)(c1cccc(C(F)(F)F)c1)n1c(/C=C/c2ccccc2)nc2ccccc21	nt	nt	nt	nt	-7.2%	3.3%[59 µM]
CON(c1nc(Cl)nc(N(C)C)n1)S(=O)(=O)c1ccccc1Cl	-8.7%	4.8%	0.7	0.7%	3.0%	1.8%[59 µM]
COc1cc(C(=O)Nc2ccc(-c3nc4ccccc4o3)c(O)c2)cc(OC)c1OC	nt	nt	nt	nt	-22.7%	-12.1%[59 µM]
SMILES	PLK1 PBD block	Sfp inh	CCT modulator	MmCpn inh	VDR inh	G9a inh
CC(C)Oc1ccc(CNC(=O)c2cccc(NC(=O)c3nsc4ccccc34)c2)cc1	nt	nt	nt	nt	8.0%	2.7%[59 µM]
COC(=O)NC(CC(C)=O)c1ccco1 (stereo unspecified)	nt	-4.7%	nt	nt	nt	nt
CCOC(=O)c1cc2c(ccn2C)n1Cc1ccccc1Cl	-3.9%	?	0.9	-0.5%	-1.6%	50.1µM*
COCCN(C(=O)CSc1nnc(-c2ccccc2F)n1N)c1c(N)n(Cc2ccccc2)c(=O)[nH]c1=O	-8.2%	4.2%	0.1	-1.7%	2.0%	nt
C[C@@H]1[C@H](C)CC[C@@]2(C(=O)O)CC[C@]3(C)C(=CC[C@H]4[C@@]5(C)CC[C@@H](O)C(C)(C)[C@@H]5CC[C@@]43C)[C@@H]12	nt	16.7%	nt	nt	-3.9%	8.0%[21.5 µM]
COc1ccccc1N1CCN(C2CCN(C(=O)COc3ccccc3)CC2)CC1	-12.4%	-5.6%	-1.3	-1.5%	16.9%	10µM*
COc1ccc(-c2cc(C(C)=O)c(C)n2CCC(=O)Nc2cc(Cl)ccc2C)cc1	nt	nt	nt	nt	-2.9%	-3.9%[59 µM]
O=C(NCc1nc2ccccc2[nH]1)c1ccc(Cl)c(S(=O)(=O)N2CCCC2)c1	-9.9%	18.9%	-3.1	1.5%	9.4%	35.5µM*
CCCNC(=O)CSc1c(CCC)cnc2c1c(=O)n(C)c(=O)n2C	nt	nt	nt	nt	17.0%	-13.9%[59 µM]
Cc1ccc2c(nc3s/c(=C/c4cccs4)c(=O)n32)c1C	?	-19.8%	-4.1	0.0%	11.1%	7.94µM*
CN1C(=O)/C(=C\c2cccc(OCc3ccccc3)c2)SC1=S	0.5%	-0.7%	0.8	0.3%	-6.3%	-12.6%
O=C(CN1C(=O)C2(SCC(=O)N2c2cccc(Cl)c2)c2ccccc21)NCCc1ccccc1 (stereo unspecified)	nt	nt	nt	nt	-0.4%	-21.1%[59 µM]
CC(C)c1ccc(SCc2noc(C(=O)NCC3CCCO3)c2C(=O)O)cc1 (stereo unspecified)	-10.7%	100µM*	0.3	-0.3%	-24.2%	20.6%[0.501 µM]
COc1ccc(C2CC(=O)Nc3c2c(=O)[nH]c2nc4ccccc4n32)cc1 (stereo unspecified)	nt	nt	nt	nt	-4.0%	13.0%[59 µM]
COCCN1CCN(Cc2ccc(C(=O)NC(C)C)cc2)C(=O)C1=O	nt	nt	nt	nt	-0.4%	4.6%[12.7 µM]
CCOC(=O)c1cc2c(ccn2C)n1Cc1ccccc1C	-11.7%	-6.7%	-2.3	-0.6%	-7.8%	?
O=[N+]([O-])c1ccc(Oc2cccc(C(F)(F)F)c2)nc1	26.7µM*	12.8%	-2.6	0.0%	?	2.0%
CCOCCCNC(=O)c1cc2c(=O)n(C)c3ccccc3c2n1C	nt	nt	nt	nt	-9.8%	10µM*
COc1ccc(C(=O)c2c(C)oc3ccc(O)c(CN4CCOCC4)c23)cc1	-11.0%	56.2µM*	-2.8	-1.3%	-24.2%	44.7µM*
OC(CCCC(O)c1ccccc1)c1ccccc1 (stereo unspecified)	0.1%	nt	0.2	nt	-17.0%	nt
Nc1ccccc1Sc1c[nH]c2ccccc12	0.9%	12.3%	0.8	3.7%	4.2%	44.7µM*
